The text below walks through data of PubChem BioAssay AID1851 (National Center for Advancing Translational Sciences (NCATS), 2009).

Where “and” joins values, the source holds several entries; their conditions need not be identical. Identical values can stand only once. Among all 16,000 compounds or so, about 5,700 (36%) were called active. Not shown: some 24% with an inconclusive outcome. The list shows a part of the results. A number with no mark means an inactive call. The call rests on the fitted dose curve; in most records, active means well fitted curve in the direction sought with a large enough effect; inconclusive means small, poorly fitted or top-dose-only effect, or effect the other way; inactive means no such curve, though single readings can be large or run the other way.
On the % scale 0 is the no-effect control and ±100 the full control effect.

Sequence of Cytochrome P450 1A2 (Homo sapiens) (P05177 whole entry, looked up): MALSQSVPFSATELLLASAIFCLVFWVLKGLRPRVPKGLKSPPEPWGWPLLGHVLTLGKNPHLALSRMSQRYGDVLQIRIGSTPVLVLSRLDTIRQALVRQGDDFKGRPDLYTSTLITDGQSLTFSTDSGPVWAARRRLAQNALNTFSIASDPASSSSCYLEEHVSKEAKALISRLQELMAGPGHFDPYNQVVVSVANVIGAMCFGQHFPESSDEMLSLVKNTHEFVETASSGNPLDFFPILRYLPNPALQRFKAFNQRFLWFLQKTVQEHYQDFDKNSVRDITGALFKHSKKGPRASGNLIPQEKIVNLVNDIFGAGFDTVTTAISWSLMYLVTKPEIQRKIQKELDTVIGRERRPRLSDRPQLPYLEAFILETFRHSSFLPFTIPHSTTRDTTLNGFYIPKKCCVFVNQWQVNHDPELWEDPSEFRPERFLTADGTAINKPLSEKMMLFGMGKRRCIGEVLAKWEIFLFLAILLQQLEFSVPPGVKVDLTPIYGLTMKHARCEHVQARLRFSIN

This assay addresses Cytochrome P450 1A2 (Homo sapiens) (UniProt P05177). In words: Cytochrome panel assay with activity outcomes. The conditions noted are these: recombinant CYP, pro-luciferin dealkylation, luminescence, p450-cyp1a2; series mostly up to 57.1 µM; activity, negative = inhibition: at the top concentration.
The term AC50 denotes the midpoint of the concentration-response curve, whichever way the signal moves. On to `CCc1n[nH]c(=S)n1/N=C/c1ccc2c(c1)OCO2`, for which the AC50 was 2.24 µM (active).

On to `Cc1noc(C)c1-c1cc(NCc2cccs2)ncn1`, for which the half-maximal activity concentration (AC50) is 0.794 µM (active). In the case of `CC(=O)N1N=C(c2cccc([N+](=O)[O-])c2)OC1c1ccc(Cl)cc1Cl` (stereo not given), the AC50 is 2.51 µM (active). With `CC1(C)OC(C(N)=O)C(C(N)=O)O1` (stereo not given), the “activity, negative = inhibition” value was -21.8%. In the case of `COc1ccc(CNc2ncncc2-c2ccc3c(c2)OCO3)c(OC)c1`, the concentration at half-maximal activity (AC50) was 0.501 µM (active). In the case of `Cc1cc(=O)c2c(O)c(O)ccc2o1`, the AC50 was 12.6 µM (active).

On to `CC(C)NC(=O)N1CCN(c2ccncc2S(=O)(=O)N2CCOCC2)CC1`, for which the “activity, negative = inhibition” value is -4.14%. In the case of `COc1ccc(O[C@H]2C=C[C@@H](c3ccccc3)O[C@H]2COC(=O)CC/C(C)=N\O[C@@H](C)CN2CCCc3nc(C)c(C)cc32)cc1`, the activity, negative = inhibition was 2.58% [at 11.4 µM]. `Cc1nc2nc(-c3ccc(Cl)cc3)nn2c(C)c1Cl`: the AC50 was 0.562 µM (active). For `CCOc1ccc2[nH]c(=O)c(CN(CCc3ccccc3)C(=O)N3CCCC3)cc2c1`, the concentration at half-maximal activity (AC50) was 14.1 µM (active). For the compound `CN(C)Cc1ccccc1-c1nccc(NC2CC2)n1`, the half-maximal activity concentration (AC50) was 1.58 µM (active). Same read-out and setting: the value for `O=c1cnc2cnc(N3CCOCC3)nc2n1C1CC1` was 6.31 µM (active).

Consider `O=C(NC1CCCc2ccccc21)C1CCN(S(=O)(=O)N2CCCCCC2)CC1` (stereo not given), for which the “activity, negative = inhibition” value is -7.71%. On to `COC(=O)CSc1ncc(OC)c(OC)n1`, for which the “activity, negative = inhibition” value was -22%. The same measure, in the same setting: with `CCOc1cc(C)ccc1OCc1nnc(SCC(=O)c2cccc([N+](=O)[O-])c2)n1CC` the figure was -13%; with `N#Cc1cccc(NC(=O)N2CC[C@@]3(CCCNC3)C2)c1`, -17.6%. As to `C[C@@H]1CC[C@H]2C(=O)N3[C@@H](CC[C@@H](C)[C@@H]3c3ccc(Br)cc3)C(=O)N2[C@@H]1c1ccc(Br)cc1`, the activity, negative = inhibition is -18.2% [at 11.4 µM].

For `C/C(CCC(=O)OC[C@@H]1O[C@H](C#Cc2ccccc2)C=C[C@@H]1Oc1ccc(C)cc1)=N/O[C@@H](C)c1cn([C@H](CO)Cc2ccccc2)nn1`, the activity, negative = inhibition was -3.36% [at 11.4 µM] and -0.528% [at 11.4 µM]. The same measure, in the same setting: the value for `C/C(C[n+]1ccccc1)=N\N=C(N)N` was -9.68% [at 11.4 µM]. Turning to `C=CCn1c(C)cc(C(=O)CN2C(=O)c3ccccc3C2=O)c1C`, the “activity, negative = inhibition” value was 0.647%. Turning to `CSc1nsc(SC)c1NC(=O)Nc1ccccn1`, the concentration at half-maximal activity (AC50) was 2.51 µM (active). The same measure, in the same setting: with `COc1ccc(Oc2ncc3nc(C)c(=O)n(C)c3n2)cc1` the figure was 12.6 µM (active). Take `COC(=O)C1=C(C)NC(C)=C(C(=O)OCCSc2ccccc2)[C@@H]1C`: the AC50 is 0.794 µM (active). On the same count and under the same terms, the value for `CC1(C)NC(=O)N(c2ccc([N+](=O)[O-])c(C(F)(F)F)c2)C1=O` was 3.16 µM (active) and 2.51 µM (active).

For `CSCC[C@H](NC(=O)CC(C)(C)C)c1nc2ccccc2[nH]1`, the “activity, negative = inhibition” value was -6.75%. Still for that read-out and setting: the value for `Cc1cc(=O)oc(C)c1C(=O)NCCCN1CCN(c2ccc(F)cc2)CC1` was 4.74%. As to `OC(CN1CCCCC1)CN1CCCCC1`, the “activity, negative = inhibition” value was -1%. Turning to `O=C(NCCCn1ccnc1)c1ccc(Br)c(S(=O)(=O)N2CCOCC2)c1`, the AC50 is 1.78 µM (active). As to `Nc1nc(SCCc2ccccc2)c2[nH]cnc2n1`, the half-maximal activity concentration (AC50) was 3.16 µM (active). As to `CC1CCCC(C)N1C(=O)C1CC(c2ccc(F)cc2)=NO1` (stereo not given), the “activity, negative = inhibition” value is -45.5%. `COc1cccc(/C=N/NC(=O)C(=O)NCc2cccnc2)c1`: the “activity, negative = inhibition” value was -12.7%.

Take `CCCC[C@@H]1CN2[C@H](c3ccc(Br)cc3)[C@@H](C)CC[C@H]2C(=O)O1`: the “activity, negative = inhibition” value is -6.09% [at 11.4 µM]. Consider `FC(F)(F)c1nnc(-c2ccccc2)nc1Sc1ccccc1`, for which the AC50 was 1.41 µM (active). Take `CC(=O)Nc1c(I)c(C(=O)N[C@H]2[C@@H](O)[C@H](O)[C@H](CO)O[C@@H]2O)c(I)c(N(C)C(C)=O)c1I`: the activity, negative = inhibition is -14.8% [at 25.6 µM]. On to `COCCNC(=O)C1CCN(S(=O)(=O)N2CCC3(CC2)OCCO3)CC1`, for which the “activity, negative = inhibition” value was -13.7%. As to `COc1ncc2nc(-c3cc(F)cc(F)c3)c(=O)n(C)c2n1`, the half-maximal activity concentration (AC50) was 2 µM (active). With `CCn1cc(C(=O)NCC(=O)OC)c2cc(OC)c(OC)cc2c1=O`, the “activity, negative = inhibition” value is -13.6%. For `O=[N+]([O-])c1ccc(N2CCN(CCOc3nonc3-c3ccccc3)CC2)c(Cl)c1`, the “activity, negative = inhibition” value is -19.6%.

As for `COc1cccc(Nc2ncc3nc(-c4ccccc4)c(=O)n(C)c3n2)c1`, the AC50 is 3.16 µM (active). Same read-out and setting: the value for `CCCCSCc1nc2nc(Cl)c(Cl)nc2[nH]1` was 3.16 µM (active); that for `C=CCc1ccccc1OC[C@H](O)CNC(C)C` was 3.16 µM (active). For the compound `CN(C)C(=O)c1ccc(-c2cncnc2N2CCNCC2)cc1`, the “activity, negative = inhibition” value is 0.554%. Consider `COc1ccccc1CNc1cc(-c2cccc(NS(C)(=O)=O)c2)ncn1`, for which the AC50 is 15.8 µM (active).

Consider `CCCCCCCOC1(c2ccccc2)OC(=O)c2ccccc21` (stereo not given), for which the “activity, negative = inhibition” value is -19.2%. Same read-out and setting: with `O=C(O)c1ccc(C(=O)Nc2cccc3ccccc23)c(C(=O)O)c1` the figure was -6.15% [at 2.29 µM]. For `CSc1nnc(-c2sc(-c3ccccc3)nc2C)n1C`, the AC50 is 11.2 µM (active). For the compound `CC(C)(Oc1ccc(-c2cccc3ccccc23)cc1)C(=O)O`, the activity, negative = inhibition is 8.77% [at 11.4 µM]. With `CO/N=C(\C)CCN1CCCCc2nc(C)c(C)cc21`, the activity, negative = inhibition was -3.72% [at 11.4 µM].

`Clc1ccc(-c2nnc(-c3ccccc3)c(N3CCSCC3)n2)cc1`: the AC50 was 1.12 µM (active). Same read-out and setting: with `Cc1nc2cnc(N3CCNCC3)nc2n(-c2ccccc2)c1=O` the figure was 10 µM (active). In the case of `FC(F)(F)c1nc(SCc2ccc(Cl)cc2)n[nH]1`, the activity, negative = inhibition was -18.8% [at 2.29 µM].

As for `O=C1C=C(NCC2CCCO2)C2(CCCCC2)O1` (stereo not given), the “activity, negative = inhibition” value is 11.9%.

Consider `CC1(C)O[C@H]2[C@@H](O1)[C@@H](On1nnc3ccc(Cl)cc31)O[C@@H]2[C@@H]1COC(C)(C)O1`, for which the activity, negative = inhibition is -10.9% [at 2.29 µM].

For the compound `CCOc1ccccc1Oc1c(C)oc2cc(OC(=O)c3ccco3)ccc2c1=O`, the “activity, negative = inhibition” value is -30%. With `Cc1ccc(-c2ccc(CCC(=O)O)n2CC2CCCO2)cc1` (stereo not given), the “activity, negative = inhibition” value is -27.4%. Still for that read-out and setting: the value for `CC(C)CN(CC(C)C)S(=O)(=O)N1CCC(C(=O)NCc2ccc(F)cc2)CC1` was -7.94%.

`Cc1nn(C(C)C(=O)Nc2sc3c(c2C#N)CCCC3)c(C)c1[N+](=O)[O-]` (stereo not given): the AC50 was 3.55 µM (active). Turning to `CN(C(=O)c1cnc(N2CCN(c3ncccn3)CC2)c2ccccc12)c1ccc(Cl)cc1`, the concentration at half-maximal activity (AC50) is 15.8 µM (active). On to `COC(=O)N1CCC2(CC1)CN(c1ccccn1)C2`, for which the “activity, negative = inhibition” value was -9.75%. Turning to `Cc1cc(NC(=S)Nc2ccccc2)ccc1Br`, the concentration at half-maximal activity (AC50) was 5.62 µM (active).
